Compound activity (PubChem)
In the library only some 7.3% were active in any assay of this set; here they are far more common.
ELG1 genotoxic = inducers of genotoxicity in HEK293T ELG1-luciferase cells; actives 1.3% (n = 330,000); Potency, µM (top dose mostly 46 µM), for the others: at the highest dose activity change, positive = activation, hits mostly activators; HEK293T ELG1-luciferase reporter, luminescence, 16 h; AID 504466; further: % of control where 0% means no effect; nearly all actives have a fitted effect of over 60% in size
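HEK293T cells expressing luciferase-tagged ELG1 were treated with compound or DMSO for 16 hr at 37°C. Luciferase activity was then read after 30 min with ONE-Glo at room temperature; rising signal flags genetic stress.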
NPC1 promoter act = activators of NPC1 promoter. Huh7 NPC1 promoter luciferase reporter, 24 h. Potency, µM (highest dose often 9.22 µM), without a hit: at the highest dose activation, actives largely listed as activators. actives 2.4% (n = 320,000). AID 485313; further: % of control where 0% means no effect; nearly all actives have a fitted effect of over 60% in size
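Cells: Huh7 expressing luciferase under the NPC1 promoter, 1500/well. Seeded 2 h, compound added, incubated 24 h at 37 °C. Luciferase reagent, 10 min ambient, then luminescence.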
SMN2 splice up = enhancers of SMN2 splice variant expression | HEK293 SMN2-luciferase splicing reporter, luminescence, 30-36 h | Potency, µM (top dose mostly 46.1 µM), without a hit: at the highest dose activity change, positive = activation, actives largely listed as activators | actives 2.8% (n = 210,000) | AID 1458; further: % of control where 0% means no effect; nearly all actives have a fitted effect of over 55% in size
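HEK293 cells carry an SMN2 […]–luciferase reporter in which exon 7 inclusion puts luciferase in frame. Cells were plated 10-12 h before compound addition, then incubated 30-36 h at 37C. ONE-Glo luminescence was read; sodium butyrate at 4.5 mM final served as control.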
Luc counter = Kinase-Glo luciferase inhibition (counter-screen). Q27757. Kinase-Glo luciferase, ATP luminescence, 8 min. Potency, µM (doses to about 38.3 µM), for inactives: top-dose activity change, negative = inhibition, hits mostly inhibitors. actives 0.28% (n = 200,000). AID 1379; further: on the % scale 0 is the no-effect control and ±100 the full control effect; nearly all actives have a fitted effect of over 60% in size
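Compound is pinned into ATP-containing buffer (10 uM ATP, imidazole pH 7.2, 7 mM MgCl2). Kinase-Glo luciferase reagent is then added. Light output is recorded following an 8-min room-temperature incubation.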
FLuc modulator = counter-screen for miR-21 project: firefly luciferase inhibitors or activators. P08659. purified FLuc, Km substrates, luminescence inhibition. Potency, µM (highest dose often 57.5 µM), inactives show at the highest dose activity change, negative = inhibition, usual class: inhibitors. actives 6.9% (n = 360,000). AID 588342;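 further: plate controls were vehicle for no effect and reference inhibitor for full effect; nearly all actives have a fitted effect of over 55% in size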
Target sequence (P08659 whole entry, looked up): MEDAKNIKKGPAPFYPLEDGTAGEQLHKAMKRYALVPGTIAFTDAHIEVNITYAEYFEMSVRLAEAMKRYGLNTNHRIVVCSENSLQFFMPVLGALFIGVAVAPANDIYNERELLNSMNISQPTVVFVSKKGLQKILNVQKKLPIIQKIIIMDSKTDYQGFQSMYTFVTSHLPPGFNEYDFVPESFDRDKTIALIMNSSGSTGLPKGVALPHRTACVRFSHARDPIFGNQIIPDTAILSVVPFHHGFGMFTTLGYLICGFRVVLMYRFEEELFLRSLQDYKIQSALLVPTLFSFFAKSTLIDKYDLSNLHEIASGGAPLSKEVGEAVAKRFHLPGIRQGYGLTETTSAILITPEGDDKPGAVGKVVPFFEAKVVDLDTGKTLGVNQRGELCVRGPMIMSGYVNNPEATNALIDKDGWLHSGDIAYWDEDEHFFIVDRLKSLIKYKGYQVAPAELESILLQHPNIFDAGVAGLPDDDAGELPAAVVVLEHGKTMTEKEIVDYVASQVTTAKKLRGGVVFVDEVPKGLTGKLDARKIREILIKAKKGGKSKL
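Biochemical qHTS of compounds, final roughly 60 µM downward over six points, against 10 nM purified firefly luciferase using Km concentrations of substrates (10 uM D-luciferin, 10 uM ATP) in Tris acetate pH 7.5 buffer; luminescence output.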
Rab9 prom act = activates the Rab9 promoter | Huh7 Rab9 promoter-luciferase reporter, luminescence, 24 h | Potency, µM (titrated, usually from 9.22 µM), for the others: at the top dose activation, negative = inhibition, most hits filed as activators | actives 2.8% (n = 320,000); further: % of control where 0% means no effect; nearly all actives have a fitted effect of over 60% in size
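Luminescence read-out: Huh7 cells stably expressing Rab9-luciferase, treated 24 h with compound at 37 °C, then lysed with luciferase reagent for 10 min at ambient before reading.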
An asterisk follows results filed as active; [ ] = dose if it differs, or a comment. The call rests on the fitted dose curve; in most records, active means well fitted curve in the direction sought with a large enough effect; inconclusive means small, poorly fitted or top-dose-only effect, or another doubt; inactive means no such curve, though single readings can be large; an effect the other way counts as inactive or inconclusive. Potency means the concentration at half of the fitted maximal effect.

Results for O=C(O)c1cc(N/N=C/c2ccc(OCc3ccccc3)cc2)ccc1Cl ?
ELG1 genotoxic: inconclusive; NPC1 promoter act: 2.5µM*; SMN2 splice up: 11µM*; Luc counter: 1%; FLuc modulator: 6.7µM*; Rab9 prom act: 0.56µM*

How did COc1cccc(NC(=O)CSc2nc3c(oc4ccccc43)c(=O)[nH]2)c1 do in these assays?
ELG1 genotoxic: 6%; NPC1 promoter act: 7%; SMN2 splice up: 29%; Luc counter: -4%; FLuc modulator: 3.8µM*; Rab9 prom act: -3%

Results for COc1cccc(NC(=O)CSc2ncnc3c2oc2ccccc23)c1 ?
ELG1 genotoxic: 9%; NPC1 promoter act: -3%; SMN2 splice up: -17%; Luc counter: 15%; FLuc modulator: -2%; Rab9 prom act: -5%

What do the screens show for `Cc1ccc(C(=O)Nc2ccc3c(c2)OCO3)o1`?
ELG1 genotoxic: 15µM*; NPC1 promoter act: 2.8µM*; SMN2 splice up: 11µM*; Luc counter: inconclusive; FLuc modulator: 11µM*; Rab9 prom act: 28%[1.84 µM]

What do the screens show for `COc1cccc(Nc2ccc(Nc3cccc(OC)c3)nn2)c1`?
ELG1 genotoxic: -1%; NPC1 promoter act: -2%; SMN2 splice up: 4%; Luc counter: 1%; FLuc modulator: 19µM*; Rab9 prom act: -7%

How did Fc1ccc(-c2nc(Nc3cccc(C(F)(F)F)c3)nc3c2COc2ccccc2-3)cc1 do in these assays?
FLuc modulator: -15%

How did Cc1ccc(C(=O)Nc2cccc(C(=O)NC3CCCC3)c2)cc1 do in these assays?
ELG1 genotoxic: -7%; NPC1 promoter act: inconclusive; FLuc modulator: 12µM*; Rab9 prom act: inconclusive

How did CCOc1cccc(C(=O)Nc2ccc(NC(=O)c3ccccc3)c(C)c2)c1 do in these assays?
ELG1 genotoxic: -3%; NPC1 promoter act: 0%; FLuc modulator: 13µM*; Rab9 prom act: 2%

How did COC(=O)c1ccc2nc(NC(=O)C3CC3)sc2c1 do in these assays?
ELG1 genotoxic: inconclusive; NPC1 promoter act: 2.2µM*; FLuc modulator: 19µM*; Rab9 prom act: inconclusive

Results for COc1ccc(CNC(=O)c2ccc(CN3C(=O)C(C)=C(c4ccc(C)cc4)S3(=O)=O)cc2)cc1 ?
FLuc modulator: 4%

What do the screens show for `COCCN(CCOC)c1nc(C)nc2c1nc(-c1ccccc1)n2CC1CCN(C)CC1`?
SMN2 splice up: -1%; Luc counter: 3%

What do the screens show for `O=C(NCc1ccc(Cl)cc1)C1CCN(S(=O)(=O)c2ccc3c(c2)CCCN3C(=O)C2CCC2)CC1`?
FLuc modulator: 0%

What do the screens show for `O=C(N/N=C/c1ccccn1)c1ccc(NC(=O)c2ccccc2Cl)cc1`?
ELG1 genotoxic: -8%; NPC1 promoter act: -2%; FLuc modulator: inconclusive; Rab9 prom act: 0%

Results for CCN(CCS(=O)(=O)c1ccc(Cl)cc1)C(=O)Nc1ccccc1 ?
ELG1 genotoxic: 1%; NPC1 promoter act: -3%; FLuc modulator: 1%; Rab9 prom act: -4%

Results for C=CCn1c(COc2ccccc2)nnc1SCC(=O)N/N=C/c1ccc(C)cc1 ?
ELG1 genotoxic: 3%; NPC1 promoter act: -7%; SMN2 splice up: 18%; Luc counter: -4%; FLuc modulator: 12µM*; Rab9 prom act: 0%

How did Cc1ccc(/C=C/C(=O)NCc2cccs2)c(C)c1 do in these assays?
ELG1 genotoxic: inconclusive; NPC1 promoter act: inconclusive; Luc counter: 5%; FLuc modulator: 6.7µM*; Rab9 prom act: 2.8µM*

What do the screens show for `O=C(CCN1C(=O)S/C(=C/c2ccc(F)cc2)C1=O)Nc1ccc(O)c(C(=O)O)c1`?
ELG1 genotoxic: -1%; NPC1 promoter act: -3%; FLuc modulator: inconclusive; Rab9 prom act: 1%

How did C=CCn1c(C)cc(C2=NNC(=Nc3ccc(C)cc3)SC2)c1C do in these assays?
ELG1 genotoxic: 6%; NPC1 promoter act: inconclusive; SMN2 splice up: 21%; Luc counter: 0%; FLuc modulator: inconclusive; Rab9 prom act: inconclusive

How did Cc1cc(C)n2nc(-c3cccnc3)nc2n1 do in these assays?
ELG1 genotoxic: 2%; NPC1 promoter act: 0%; SMN2 splice up: -6%; Luc counter: -4%; FLuc modulator: -12%; Rab9 prom act: 2%

What do the screens show for `Cc1cc(C(=O)COC(=O)c2ccc(NC(=O)CC#N)cc2)c(C)n1C1CC1`?
ELG1 genotoxic: 18%; NPC1 promoter act: inconclusive; FLuc modulator: 13µM*; Rab9 prom act: 4µM*

Results for Cc1cccc(C)c1NC(=O)Cn1nnc(S(=O)(=O)c2ccccc2)c1N ?
SMN2 splice up: 6%; FLuc modulator: -1%

How did O=C(O)Cn1cc(/C=C2/SC(=O)N(CC(=O)N3CCCCCC3)C2=O)c2ccccc21 do in these assays?
ELG1 genotoxic: 0%; NPC1 promoter act: -2%; FLuc modulator: inconclusive; Rab9 prom act: -2%

What do the screens show for `O=C(O)CSc1ncnc2sc(-c3ccccc3)cc12`?
ELG1 genotoxic: -5%; NPC1 promoter act: 8%; SMN2 splice up: 2%; Luc counter: -3%; FLuc modulator: 13µM*; Rab9 prom act: 13%

What do the screens show for `O=C(O)CN1C(=O)/C(=C/c2ccc(N3CCCCC3)o2)SC1=S`?
ELG1 genotoxic: 0%; NPC1 promoter act: 0%; FLuc modulator: 11µM*; Rab9 prom act: 10%

How did CC1CCN(c2ccc(-c3cccc(NS(=O)(=O)c4ccc(Cl)s4)c3)nn2)CC1 do in these assays?
FLuc modulator: 0.85µM*

Results for O=c1c2ccccc2nc2ccc(N3CCOCC3)nn12 ?
ELG1 genotoxic: inconclusive; NPC1 promoter act: inconclusive; SMN2 splice up: inconclusive; Luc counter: -23%; FLuc modulator: 17µM*; Rab9 prom act: inconclusive

Results for CC#CCN1c2ccccc2[C@]23C[C@@H](C(=O)OC)N(S(=O)(=O)c4ccc(C)cc4)C2=NC(C(=O)OC)=C(C(=O)OC)[C@H]13 ?
SMN2 splice up: 1%[9.22 µM]; Luc counter: 0%[7.66 µM]

What do the screens show for `Brc1ccc(-c2nnc(-c3cccc(Br)c3)o2)cc1`?
ELG1 genotoxic: 19%; NPC1 promoter act: 3.2µM*; SMN2 splice up: 23%; Luc counter: -4%; FLuc modulator: 9.5µM*; Rab9 prom act: -34%

What do the screens show for `Cc1csc2nc(COC(=O)CNC(=O)c3ccccc3Cl)cc(=O)n12`?
FLuc modulator: 3%
